# Measurements as given in PMC4081100, “A DNA-binding-site landscape and regulatory network analysis for NAC transcription factors in Arabidopsis thaliana”.
# Key:
# Experiment in all cases: universal protein binding microarray (PBM); transcription factors of Arabidopsis thaliana; high values mean tight binding
# Conditions in all cases: protein: recombinant; tags: GST; chain copies: 2; dsDNA, one strand shown
# GST-ANAC092(1-176) = biological target: T1, GST-ANAC092(1-176) (Arabidopsis thaliana, UniProt Q9FKA0 1-176)
# T1 sequence: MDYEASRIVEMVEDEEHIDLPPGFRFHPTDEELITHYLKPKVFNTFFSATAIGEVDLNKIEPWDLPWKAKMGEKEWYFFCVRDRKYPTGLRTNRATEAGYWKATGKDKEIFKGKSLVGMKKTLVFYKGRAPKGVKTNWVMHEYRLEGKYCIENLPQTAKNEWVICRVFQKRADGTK
# In short: (§1)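 Protein amounts were determined by A280 or anti-GST western blot after glutathione–Sepharose 4B purification of GST-tagged proteins induced in cells, with zinc acetate included for zinc-finger proteins. Duplicate runs at 200 to 500 nM final were done on custom all-10-mer Agilent 4 × 180K arrays made double-stranded by primer extension. The normalised enrichment score (E-score) over gapped and ungapped 8-mers is the measure of binding.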
# GST-ANAC019 NAC domain = biological target: T2, GST-ANAC019 NAC domain (Arabidopsis thaliana, UniProt Q9C932 14-162)
# T2 sequence: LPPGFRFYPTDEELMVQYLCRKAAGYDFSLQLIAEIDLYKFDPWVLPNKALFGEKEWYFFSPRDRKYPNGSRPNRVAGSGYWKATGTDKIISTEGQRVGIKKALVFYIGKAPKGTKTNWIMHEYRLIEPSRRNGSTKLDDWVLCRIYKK
# In short: as §1
# GST-ANAC055(1-171) = biological target: T3, GST-ANAC055(1-171) (Arabidopsis thaliana, UniProt Q9LDY8 1-171)
# T3 sequence: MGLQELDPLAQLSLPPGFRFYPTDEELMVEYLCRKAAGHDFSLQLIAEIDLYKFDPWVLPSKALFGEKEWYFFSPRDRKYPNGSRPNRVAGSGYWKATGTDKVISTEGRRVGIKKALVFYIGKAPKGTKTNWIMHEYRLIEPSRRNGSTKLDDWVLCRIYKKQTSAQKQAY
# In short: as §1
# GST-ATAF1 NAC domain = biological target: T4, GST-ATAF1 NAC domain (Arabidopsis thaliana, UniProt Q39013 7-158)
# T4 sequence: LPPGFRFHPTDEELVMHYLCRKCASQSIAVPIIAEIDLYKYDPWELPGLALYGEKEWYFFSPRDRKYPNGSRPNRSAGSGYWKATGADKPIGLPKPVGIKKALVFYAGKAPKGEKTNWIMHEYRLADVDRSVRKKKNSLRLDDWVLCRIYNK
# In short: as §1
# [1] = biological target: T5, GST-ANAC092(1-285) full length (Arabidopsis thaliana, UniProt Q9FKA0 1-285)
# T5 sequence: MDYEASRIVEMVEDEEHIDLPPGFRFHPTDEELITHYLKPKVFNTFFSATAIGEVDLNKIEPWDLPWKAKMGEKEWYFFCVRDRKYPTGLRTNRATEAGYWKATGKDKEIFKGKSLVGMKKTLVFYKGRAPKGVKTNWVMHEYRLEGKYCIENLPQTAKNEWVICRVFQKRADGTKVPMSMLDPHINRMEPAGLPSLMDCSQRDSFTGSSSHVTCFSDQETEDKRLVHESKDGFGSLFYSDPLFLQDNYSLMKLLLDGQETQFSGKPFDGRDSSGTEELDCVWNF
# In short: as §1
# GST-NAP(1-166) = biological target: T6, GST-NAP(1-166) (Arabidopsis thaliana, UniProt O49255 1-166)
# T6 sequence: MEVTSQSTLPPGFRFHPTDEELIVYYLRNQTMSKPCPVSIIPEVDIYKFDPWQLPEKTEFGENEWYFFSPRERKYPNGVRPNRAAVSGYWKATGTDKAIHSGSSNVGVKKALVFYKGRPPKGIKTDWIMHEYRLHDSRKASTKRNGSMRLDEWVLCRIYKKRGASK
# In short: as §1
# GST-NST2(1-184) = biological target: T7, GST-NST2(1-184) (Arabidopsis thaliana, UniProt Q9M274 1-184)
# T7 sequence: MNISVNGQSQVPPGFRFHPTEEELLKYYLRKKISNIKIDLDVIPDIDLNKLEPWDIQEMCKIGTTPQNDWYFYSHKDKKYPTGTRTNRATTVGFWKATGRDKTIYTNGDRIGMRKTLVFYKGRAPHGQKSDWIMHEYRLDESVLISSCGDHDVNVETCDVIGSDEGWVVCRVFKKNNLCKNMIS
# In short: as §1
# GST-SND1(1-203) = biological target: T8, GST-SND1(1-203) (Arabidopsis thaliana, UniProt Q9LPI7 1-203)
# T8 sequence: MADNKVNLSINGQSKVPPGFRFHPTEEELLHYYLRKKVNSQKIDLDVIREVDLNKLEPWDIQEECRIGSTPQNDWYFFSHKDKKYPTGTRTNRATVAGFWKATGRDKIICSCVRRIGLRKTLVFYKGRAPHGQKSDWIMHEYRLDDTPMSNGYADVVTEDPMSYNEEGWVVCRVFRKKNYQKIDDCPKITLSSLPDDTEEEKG
# In short: as §1
# GST-VND3 NAC domain = biological target: T9, GST-VND3 NAC domain (Arabidopsis thaliana, UniProt Q9FH59 12-162)
# T9 sequence: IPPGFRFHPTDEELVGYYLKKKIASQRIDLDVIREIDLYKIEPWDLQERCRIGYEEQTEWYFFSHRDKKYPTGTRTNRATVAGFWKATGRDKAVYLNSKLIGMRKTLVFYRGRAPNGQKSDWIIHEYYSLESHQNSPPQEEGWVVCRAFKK
# In short: as §1
# GST-VND7 NAC domain = biological target: T10, GST-VND7 NAC domain (Arabidopsis thaliana, UniProt Q9C8W9 9-158)
# T10 sequence: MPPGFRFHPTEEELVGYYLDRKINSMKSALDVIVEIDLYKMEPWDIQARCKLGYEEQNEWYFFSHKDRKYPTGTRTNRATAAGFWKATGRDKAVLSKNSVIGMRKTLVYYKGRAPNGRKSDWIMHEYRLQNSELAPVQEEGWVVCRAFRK
# In short: as §1
# GST-NTL6(1-168) = GST-NTL6(1-168) (Arabidopsis thaliana, UniProt Q9SCK6 1-168)
# In short: as §1
# GST-NTL8 NAC domain = biological target: T11, GST-NTL8 NAC domain (Arabidopsis thaliana, UniProt Q9XIN7 14-156)
# T11 sequence: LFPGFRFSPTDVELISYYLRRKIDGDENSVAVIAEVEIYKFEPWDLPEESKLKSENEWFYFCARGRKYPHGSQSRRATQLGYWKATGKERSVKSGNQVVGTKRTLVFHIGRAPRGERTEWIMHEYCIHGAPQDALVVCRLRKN
# In short: as §1
# GST-NTL6(1-168), sequence (Q9SCK6 1-168): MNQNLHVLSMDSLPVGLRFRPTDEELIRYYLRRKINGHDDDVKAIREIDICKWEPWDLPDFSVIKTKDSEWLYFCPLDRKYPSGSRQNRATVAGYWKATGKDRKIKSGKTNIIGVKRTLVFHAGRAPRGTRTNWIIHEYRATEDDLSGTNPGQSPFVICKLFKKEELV
Sequence,binding signal (GST-ANAC092(1-176)) [E-score],binding signal (GST-ANAC019 NAC domain) [E-score],binding signal (GST-ANAC055(1-171)) [E-score],binding signal (GST-ATAF1 NAC domain) [E-score],binding signal [1] [E-score],binding signal (GST-NAP(1-166)) [E-score],binding signal (GST-NST2(1-184)) [E-score],binding signal (GST-SND1(1-203)) [E-score],binding signal (GST-VND3 NAC domain) [E-score],binding signal (GST-VND7 NAC domain) [E-score],binding signal (GST-NTL6(1-168)) [E-score],binding signal (GST-NTL8 NAC domain) [E-score]
CACGGCAG,0.39,0.457,0.403,0.307,0.426,0.227,0.0722,0.11,0.412,0.384,,
ACGTAAAC,0.397,0.427,0.355,0.321,0.43,0.368,0.317,0.404,0.402,0.266,,
AGCGTGTC,0.398,0.206,0.174,0.165,0.432,0.0924,0.107,0.131,0.156,0.208,,
TGAAGTAA,0.242,,0.155,0.169,0.323,,0.324,0.424,0.131,0.132,0.377,0.437
ATTTCGTG,0.389,0.174,0.22,0.154,0.422,0.133,0.136,0.109,0.191,0.157,,
CACACGTC,0.33,0.214,0.221,0.248,0.405,0.172,0.079,0.157,0.199,0.176,,
